From PubChem BioAssay AID504834 (National Center for Advancing Translational Sciences (NCATS), 2011)
Among all 320,000 compounds or so, about 22,000 (6.9%) were called active. Inconclusive results (about 27%) are left out. The call rests on the fitted dose curve; in most records, active means well fitted inhibition curve with a large enough effect; inconclusive means small, poorly fitted or top-dose-only effect, or another doubt; inactive means no such curve, though single readings can be large or run the other way. The full list was thinned out, with actives kept by preference.

assay: Primary qHTS for delayed death inhibitors of the malarial parasite plastid, 96 hour incubation; details: P. falciparum luciferase reporter growth; series mostly up to 28.7 µM; activity change, negative = inhibition: at the top concentration
Procedure, shortened: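 P. falciparum expressing integrated firefly luciferase, in erythrocytes at 2% hematocrit, 0.05% parasitemia, incubated with compounds 96 h at 37 C, 5% CO2. Growth inhibition read as loss of luminescence; two-generation exposure targets delayed-death apicoplast inhibitors.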
On the % scale 0 is the no-effect control and ±100 the full control effect; potency means the concentration at half of the fitted maximal effect.

Structure (SMILES)	activity change, negative = inhibition	Potency
COc1cc(OC)cc(/C(N)=N/O)c1	110% (inactive)	
CCN1C(=O)C(=O)N(CC(=O)Nc2cc(C)ccc2C)C1=O	-1.34% (inactive)	
Cc1[nH][nH]c(=O)c1C(c1ccc2c(c1)OCO2)c1c(C)[nH][nH]c1=O	19% (inactive)	
Cc1ccc(F)cc1NC(=O)c1cccc(N(C)C)c1		11.7 µM (active)
Nc1nc(NCc2ccccc2)n(-c2ccccc2)n1	10.3% (inactive)	
CC(=O)N1CC(=O)N(CC(=O)Nc2ccc(Br)cc2)C1=S	71.4% (inactive)	
CCOC(=O)C1=C(CN2CCc3ccccc32)NC(=O)NC1c1ccc(Cl)cc1 (stereo unspecified)		2.08 µM (active)
CC1CCCCN1S(=O)(=O)c1ccc(C(=O)Nc2nnc(-c3cccs3)o2)cc1 (stereo unspecified)	-0.7% (inactive)	
O=C1CCCCC(=O)c2ccccc2N1	279% (inactive)	
COc1cccc(N(CC(=O)NCc2ccccc2)C(=O)CCC(=O)Nc2nccs2)c1	-3.46% (inactive)	
COc1ccc(C2Nc3ccccc3C(=O)N2c2ccc(F)cc2)cc1Cn1nnc2ccccc21 (stereo unspecified)		9.28 µM (active)
COC(=O)c1cc(N2CCNCC2)nc2ccccc12	16.4% (inactive)	
Cc1cc(Cl)ccc1OCCCC(=O)NCc1ccccn1	-1.6% (inactive)	
CCCn1c2ccccc2c2cnn(CC(=O)NCCCN3CCCCC3CC)c(=O)c21 (stereo unspecified)	9.2% (inactive)	
Cc1ccn(CCC(=O)N2c3ccccc3CC2C)n1 (stereo unspecified)	8.75% (inactive)	
CCOC(=O)Cc1csc(SCC(=O)Nc2ccc(C)cc2F)n1	21.7% (inactive)	
O=C1CCN(CCc2ccccc2)CCN1CCOc1ccccc1	9.44% (inactive)	
CCC(C)NC(=O)C1CCC(=O)N1Cc1ccc(C)cc1 (stereo unspecified)		11.7 µM (active)
COc1ccc([C@H]2CC(=O)C=C(/C=C/c3ccc(Cl)cc3)C2)cc1	37.3% (inactive)	
Cc1snc(SCc2c(F)cccc2Cl)c1C#N	7.68% (inactive)	
COc1ccc(N=C2SC(C(=O)Nc3ccc(F)cc3)CC(=O)N2C)cc1 (stereo unspecified)	3.01% (inactive)	
Cc1cccc(NC(=S)N2CCC(O)CC2)c1C	-2.87% (inactive)	
CCOc1ccc(CCNC(=O)Nc2ccccc2)cc1OCC	5.2% (inactive)	
CC(C)N(Cc1nnc(-c2ccc(Cl)cc2)o1)C(=O)C1=COCCO1	-0.891% (inactive)	
COCCOCCn1cnc2ccccc21	-7.76% (inactive)	
Cc1nn(-c2ccccc2)c(C)c1NC(=O)COC(=O)c1cc(Cl)ccc1O	13.2% (inactive)	

Structure (SMILES)	activity change, negative = inhibition	Potency
Cc1cccc(NC(=O)c2cc([N+](=O)[O-])ccc2N2CCN(C)CC2)c1	0% (inactive)	
CCNC(=O)CSc1nc(-c2ccccc2)cs1	-65.4% (inactive)	
Cc1nc2cccnc2nc1C	36.2% (inactive)	
CCn1c(SCC(=O)Nc2ccc3c(c2)OCCO3)nnc1-c1ccncc1	9.38% (inactive)	
CCOC(=O)N1CCC(NC(=O)CCc2ccccc2)CC1	0% (inactive)	
Cc1cc(C)n(CC(C)NCc2c(C(=O)N3CCOCC3)nc3c(C)cccn23)n1 (stereo unspecified)	-0.364% (inactive)	
COc1cccc(CNS(=O)(=O)c2ccc3c(c2)CC(C)N3C(C)=O)c1 (stereo unspecified)		10.4 µM (active)
CCN(CC(=O)NCc1cccs1)S(=O)(=O)c1ccc(NC(C)=O)cc1	-23.3% (inactive)	
CCOC(=O)c1nc(C)n(-c2ccc(Cl)cc2Cl)n1	-0.697% (inactive)	
CCCOc1ccc(Cn2ccnc2)cc1[N+](=O)[O-]	0% (inactive)	
N/C(=N\OC(=O)Cc1ccccc1[N+](=O)[O-])c1ccc(Br)cc1	12.7% [at 5.75 µM] (inactive)	
Cc1ccc(CSCCNC(=O)CN(c2ccc(F)cc2)S(C)(=O)=O)cc1	72.4% (inactive)	
CCn1c(=O)c(=O)n(CC)c2cc(N3CCCCC3)c(NC(=O)c3ccc(Cl)cc3)cc21	16.3% (inactive)	
COc1cc(C(=O)N2CCN(C)CC2)cc(OC)c1OC	3.19% (inactive)	
O=S(=O)(NC(=S)Nc1ccccc1)c1ccc(F)cc1	25.1% (inactive)	
CCOc1ccc(-c2nc(C)sc2CC(=O)O)cc1	-1.13% (inactive)	
O=C(Nc1ccccc1C(=O)N1CCCCC1)c1ccco1	32.1% (inactive)	
CN1CCN(Cc2c(C(=O)N3CCc4ccccc4C3)nc3ccc(Cl)cn23)CC1	-8.15% (inactive)	
Cc1ccc(S(=O)(=O)c2c(N)n(C)c3nc4ccccc4nc23)cc1		0.928 µM (active)
Cc1c(S(=O)(=O)NC(C)c2ccccc2)c(=O)n(C)c(=O)n1C (stereo unspecified)	5.42% (inactive)	
Cc1ccc(S(=O)(=O)N(CC(=O)Nc2cccnc2)c2ccc(Br)cc2)cc1	-25.1% (inactive)	
Cc1cc(NC(=O)CSc2nnnn2-c2ccc(F)cc2)no1	11.3% (inactive)	
O=C(NCc1cccs1)c1ccc(CS(=O)Cc2ccccc2Cl)o1 (stereo unspecified)	2.57% (inactive)	
C[N+](C)(CCCCCC[N+](C)(C)CCCN1C(=O)c2cccc3cccc(c23)C1=O)CCCN1C(=O)c2cccc3cccc(c23)C1=O		0.233 µM (active)
O=C(COC(=O)/C=C/c1ccc(OC(F)F)cc1)NC1CCCCC1	7.46% (inactive)	
COc1ccc2c(c1)C(NS(=O)(=O)OCC(Cl)(Cl)Cl)CCC2 (stereo unspecified)	12.5% (inactive)	

Structure (SMILES)	activity change, negative = inhibition	Potency
CC(=O)Oc1ccc2c(c1)C(=O)c1ccccc1C2=O	55.8% (inactive)	
Cn1nccc1/C=N\NC(=O)c1ccc(Cl)cc1	17.8% (inactive)	
c1ccc(-c2cc(N3CCCCC3)c3ccccc3n2)cc1		9.28 µM (active)
COc1ccc(C)cc1NC(=O)NCCCCc1ccccc1	-10.7% (inactive)	
COc1ccccc1N1CCN(CC(=O)Nc2ccnn2C2CCCC2)CC1	-16.9% (inactive)	
COc1ccc(CNC(=O)Cc2ccc(-c3ccccc3)cc2)cc1OC	-17.7% (inactive)	
O=C(c1ccc(F)cc1)n1c(=S)nc2ccccn21	135% (inactive)	
O=Cc1cn(-c2ccccc2)nc1-c1ccccn1	21.2% (inactive)	
O=C(CCc1ccccc1)Nc1ccnn1C1CCN(Cc2ccc(OCCO)cc2)CC1	15.8% (inactive)	
COc1cccc(N2CC(NC(=O)c3ccc4ccccc4c3)CC2=O)c1 (stereo unspecified)	-1.39% (inactive)	
CCC(C)N1CC(=O)N2Cc3[nH]c4ccccc4c3C[C@H]2C1=O (stereo partly specified)	3.67% (inactive)	
CCOc1cc(N2CCOCC2)c(OCC)cc1NC(=O)COc1cccc2cccnc12		9.28 µM (active)
NC(=O)C1CCN(C(=O)c2ccc(F)c(S(=O)(=O)N3CCOCC3)c2)CC1	6.45% (inactive)	
O=C(CC1SC(N2CCCC2)=NC1=O)Nc1ccc(C(=O)NCCc2ccc(F)cc2)cc1 (stereo unspecified)		10.4 µM (active)
CC(=O)c1c(N2CCOCC2)nc(=S)n(Cc2ccccc2)c1C		0.329 µM (active)
O=C(NCCS(=O)(=O)c1ccc(Br)cc1)c1ccccc1Cl	25.8% (inactive)	
CCOc1ccc(S(=O)(=O)N2CCN(C(=S)NCC3CCCO3)CC2)cc1 (stereo unspecified)		2.94 µM (active)
Cc1onc(-c2c(Cl)cccc2Cl)c1C(=O)c1c[nH]c(C(=O)NC2CC2)c1	-20.4% (inactive)	
Fc1ccc2c(c1)C(c1cccnc1)=NNC(c1cccs1)=N2		7.38 µM (active)
Cc1cccc(OCC(=O)NCCCNC(=O)c2ccccn2)c1	30.2% (inactive)	
COc1cccc(NC(=O)CN2CCN(CC(=O)Nc3ccccc3Cl)CC2)c1	-11% (inactive)	
O=C(COc1ccccc1)Nc1cc2c3c(c1)CC(=O)N3CCC2	31% (inactive)	
CCN1C(=NCCc2cccnc2)N[C@@H](c2ccccc2)[C@H](C(=O)OC)[C@H]1C		7.38 µM (active)
CCC(=O)Nc1cccc(C2=NOC3(C2)C[C@@H](C(N)=O)N(C(=O)c2cc([N+](=O)[O-])cc([N+](=O)[O-])c2C)C3)c1 (stereo partly specified)		0.0657 µM (active)
CC1CN(CC(=O)NC(C)c2ccccc2)CC(C)O1 (stereo unspecified)	163% (inactive)	
CCn1cc(C(=O)N2CCN(Cc3ccc4c(c3)OCO4)CC2)c2cc(OC)c(OC)cc2c1=O	15.9% (inactive)	

Structure (SMILES)	activity change, negative = inhibition	Potency
COc1ccc(C2C(C#N)=C(N)N(c3ncn[nH]3)C3=C2C(=O)CCC3)cc1 (stereo unspecified)	0% (inactive)	
CCCNC(=O)c1cnc(-c2ccccc2)nc1-c1ccccc1	17.4% (inactive)	
CC(C)OCCCNC(=O)c1cc(Sc2ccc(F)cc2)nc2ccccc12		3.29 µM (active)
Nc1nnnn1/N=C/c1cccc(Br)c1	-28.6% (inactive)	
CCn1c(C(O)c2cc(OC)ccc2OC)nc2ccccc21 (stereo unspecified)		9.28 µM (active)
CC(C)(C)c1csc(NC2=NS(=O)(=O)c3ccccc32)n1	0% (inactive)	
CCOC(=O)c1ccc(NC(=O)c2ccc(NC(=O)C3CCCO3)cc2)cc1 (stereo unspecified)	-3.56% (inactive)	
Oc1ccccc1-c1cc(-c2ccc(Cl)cc2)n[nH]1	-48.6% (inactive)	
CC(=O)Nc1cccc(C(=O)OCC(=O)c2ccc3c(c2)OCO3)c1	290% (inactive)	
O=C(c1ccc(F)c(S(=O)(=O)N2CCOCC2)c1)N(CCc1ccccc1)Cc1ccccc1		2.62 µM (active)
NC(=O)CCN1CCN(S(=O)(=O)/C=C/c2ccccc2)CC1	12.9% (inactive)	
CN1CCN(S(=O)(=O)c2ccc(Nc3ccc(F)cc3)nc2)CC1	-23.9% (inactive)	
O=C(Cn1cnc2ccccc21)Nc1ccccc1-c1ccccc1	-28.3% (inactive)	
COc1ccc(-c2cc(C(=O)N(C)CC(=O)Nc3ccccc3Cl)c3ccccc3n2)cc1OC		9.28 µM (active)
CCCN1C(=O)C(Cc2nc3ccccc3c(=O)n2-c2ccccc2)c2cc(C)ccc21 (stereo unspecified)		6.57 µM (active)
Brc1ccc(OCCn2ccnc2)cc1	-20.6% (inactive)	
CCC1Sc2ccc(S(=O)(=O)CCC(=O)NCc3cccs3)cc2NC1=O (stereo unspecified)	6.87% (inactive)	
O=C1C(=O)N(CCCO)C(c2ccccc2)/C1=C(\O)c1ccc(Br)cc1 (stereo unspecified)	295% (inactive)	
Cc1cccn2c(=O)c3cc(C(=O)NCCN4CCOCC4)c(=N)n(Cc4cccnc4)c3nc12		7.38 µM (active)
S=C(NCc1ccc(Cl)cc1)NC1CCCCC1	6.71% (inactive)	
COc1ccc(Cl)cc1NS(=O)(=O)c1cccc(C(=O)NC2CCC(O)CC2)c1 (stereo unspecified)	-3.89% (inactive)	
O=S(=O)(NCc1cccnc1)c1ccc(Cl)nc1	69.2% (inactive)	
O=S(=O)(Nc1ccc(-n2cnnn2)cc1)c1ccc(Cl)cc1	-0.496% (inactive)	
